According to PubChem BioAssay (NCI):
Compounds without any hit were thinned out: in the full panel of roughly 83,000, 20% have a hit.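 Activity criterion: percent growth below 10, measured after cells in 96-well plates were exposed to a single compound concentration for 48 hours.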

Tests used:
Test in all cases: NCI-60 one-dose screen, 48 h (100 = growth as untreated, 0 = no growth, -100 = all killed)
Conditions in all cases: 10 µM unless noted
NCI-H23 lung = system: NCI-H23 lung
NCI-H226 lung = system: NCI-H226 lung
NCI-H322M lung = system: NCI-H322M lung
HOP-62 NSCLC = system: HOP-62 NSCLC
NCI-H460 lung = system: NCI-H460 lung
HOP-92 NSCLC = system: HOP-92 NSCLC
NCI-H522 lung = system: NCI-H522 lung
A549/ATCC NSCLC = system: A549/ATCC NSCLC
786-0 renal = system: 786-0 renal
COLO 205 colon = system: COLO 205 colon

Measured: growth

COC(=O)C1=C(C)C(=O)CC1
inactive: NCI-H23 lung 120% | NCI-H226 lung 109% | NCI-H322M lung 115% | HOP-62 NSCLC 114% | NCI-H460 lung 118% | HOP-92 NSCLC 113% | NCI-H522 lung 101% | A549/ATCC NSCLC 112% | 786-0 renal 108% | COLO 205 colon 141%

COc1ccc(C2CC(c3ccccc3)=Nc3ccccc3S2)cc1 (stereo not given)
inactive: NCI-H23 lung 98% | NCI-H226 lung 98.2% | NCI-H322M lung 90.3% | HOP-62 NSCLC 98.7% | NCI-H460 lung 105% | HOP-92 NSCLC 87.1% | NCI-H522 lung 77.6% | A549/ATCC NSCLC 111% | 786-0 renal 98.2% | COLO 205 colon 97.1%

COC1OC(C(COC(C)=O)OC(C)=O)C(OC(C)=O)C(OC(C)=O)C1OC(C)=O (stereo not given)
inactive: NCI-H23 lung 112% | NCI-H226 lung 99.4% | NCI-H322M lung 115% | HOP-62 NSCLC 99.3% | NCI-H460 lung 112% | HOP-92 NSCLC 128% | NCI-H522 lung 103% | A549/ATCC NSCLC 106% | 786-0 renal 107% | COLO 205 colon 116%

CCCC(OC(C)=O)c1ccc2c(c1)OCO2 (stereo not given)
inactive: NCI-H23 lung 97.7% | NCI-H226 lung 99.4% | NCI-H322M lung 97.8% | HOP-62 NSCLC 98.7% | NCI-H460 lung 106% | HOP-92 NSCLC 104% | NCI-H522 lung 103% | A549/ATCC NSCLC 104% | 786-0 renal 100% | COLO 205 colon 107%

Cc1ccccc1CC(N)C(=O)O (stereo not given)
inactive: NCI-H23 lung 98.2% | NCI-H226 lung 115% | NCI-H322M lung 98.6% | HOP-62 NSCLC 103% | NCI-H460 lung 109% | HOP-92 NSCLC 92.3% | NCI-H522 lung 112% | A549/ATCC NSCLC 107% | 786-0 renal 107% | COLO 205 colon 114%

CC(=O)NNC(=S)N/C=C/c1c(C)ccc([N+](=O)[O-])c1[N+](=O)[O-]
inactive: NCI-H23 lung 94.8% | NCI-H226 lung 110% | NCI-H322M lung 111% | HOP-62 NSCLC 103% | NCI-H460 lung 102% | HOP-92 NSCLC 100% | NCI-H522 lung 87.8% | A549/ATCC NSCLC 102% | 786-0 renal 97.2% | COLO 205 colon 101%

Cc1ccc2[nH]c3ccccc3c2c1
inactive: NCI-H23 lung 96.9% | NCI-H226 lung 103% | NCI-H322M lung 99.6% | HOP-62 NSCLC 113% | NCI-H460 lung 99.7% | HOP-92 NSCLC 100% | NCI-H522 lung 101% | A549/ATCC NSCLC 102% | 786-0 renal 93.9% | COLO 205 colon 109%

Cc1cc(NC(=O)c2ccccc2)c(Cl)cc1N
inactive: NCI-H23 lung 98.6% | NCI-H226 lung 97.1% | NCI-H322M lung 97.7% | HOP-62 NSCLC 96.7% | NCI-H460 lung 99.9% | HOP-92 NSCLC 106% | NCI-H522 lung 79.5% | A549/ATCC NSCLC 99.4% | 786-0 renal 92.1% | COLO 205 colon 129%

Oc1ccc(N=Cc2ccc(OCc3ccccc3)cc2)cc1
inactive: NCI-H23 lung 95.5% | NCI-H226 lung 102% | NCI-H322M lung 93.8% | HOP-62 NSCLC 109% | NCI-H460 lung 104% | HOP-92 NSCLC 97.5% | NCI-H522 lung 90.8% | A549/ATCC NSCLC 112% | 786-0 renal 99.4% | COLO 205 colon 103%

Ic1cccs1
inactive: NCI-H23 lung 97.7% | NCI-H226 lung 107% | NCI-H322M lung 105% | HOP-62 NSCLC 99% | NCI-H460 lung 108% | HOP-92 NSCLC 121% | NCI-H522 lung 97.5% | A549/ATCC NSCLC 98% | 786-0 renal 105% | COLO 205 colon 117%

CCOC(=O)C(CCC#N)(CCC#N)C(=O)OCC
inactive: NCI-H23 lung 96.6% | NCI-H226 lung 98.4% | NCI-H322M lung 113% | HOP-62 NSCLC 102% | NCI-H460 lung 103% | HOP-92 NSCLC 84% | NCI-H522 lung 117% | A549/ATCC NSCLC 102% | 786-0 renal 98.4% | COLO 205 colon 102%

COCC(N)=O
inactive: NCI-H23 lung 103% | NCI-H226 lung 99% | NCI-H322M lung 100% | HOP-62 NSCLC 95% | NCI-H460 lung 108% | HOP-92 NSCLC 94.5% | NCI-H522 lung 100% | A549/ATCC NSCLC 104% | 786-0 renal 92% | COLO 205 colon 111%

S=c1nc(-c2ccccn2)c(-c2ccccn2)n[nH]1
inactive: NCI-H23 lung 100% | NCI-H226 lung 101% | NCI-H322M lung 103% | HOP-62 NSCLC 110% | NCI-H460 lung 112% | HOP-92 NSCLC 66.2% | NCI-H522 lung 82.7% | A549/ATCC NSCLC 105% | 786-0 renal 98.4% | COLO 205 colon 115%

CN=S(=O)(OCCCCCOS(=O)(=NC)c1ccc(C)cc1)c1ccc(C)cc1 (stereo not given)
inactive: NCI-H23 lung 89.1% | NCI-H226 lung 86% | NCI-H322M lung 101% | HOP-62 NSCLC 101% | NCI-H460 lung 55.7% | HOP-92 NSCLC 59.2% | NCI-H522 lung 116% | A549/ATCC NSCLC 119% | 786-0 renal 99.3% | COLO 205 colon 113%

CCOS(=O)(=O)c1ccc([N+](=O)[O-])cc1
inactive: NCI-H23 lung 101% | NCI-H226 lung 101% | NCI-H322M lung 102% | HOP-62 NSCLC 100% | NCI-H460 lung 107% | HOP-92 NSCLC 99.4% | NCI-H522 lung 94.3% | A549/ATCC NSCLC 86.1% | 786-0 renal 107% | COLO 205 colon 109%

Cc1[nH]nc(C(N)=O)c1[N+](=O)[O-]
inactive: NCI-H23 lung 89.2% | NCI-H226 lung 87.6% | NCI-H322M lung 105% | HOP-62 NSCLC 77.5% | NCI-H460 lung 98.9% | HOP-92 NSCLC 84.1% | NCI-H522 lung 106% | A549/ATCC NSCLC 101% | 786-0 renal 103% | COLO 205 colon 102%

C=CC(C)(C)n1cc(C2=C(O)C(=O)C(c3cn(C(C)(C)C=C)c4ccccc34)=C(O)C2=O)c2ccccc21
inactive: NCI-H23 lung 80.7% | NCI-H226 lung 89.9% | NCI-H322M lung 89% | HOP-62 NSCLC 73.1% | NCI-H460 lung 89.5% | HOP-92 NSCLC 60.9% | NCI-H522 lung 98.2% | A549/ATCC NSCLC 89.4% | 786-0 renal 87.8% | COLO 205 colon 96.6%
